Test results taken from PubChem BioAssay (NCATS).
Inconclusive results are not listed. Entries that show only a call come without a potency. Calls of active or inactive are those of the source. Calls come from the whole dose curve; as a rule, active = well fitted inhibition curve with a large enough effect; inconclusive = small, poorly fitted or top-dose-only effect; inactive = no such curve, though single readings can be large or run the other way.

Test: qHTS Screen of the MIPE 4.0 Collection Against Ewings Sarcoma (TC32) (AID 1259256); note: nearly all actives have a fitted effect of over 45% in size
Details: TC32 Ewing sarcoma viability, CellTiter-Glo, 48 h; series mostly up to 45.8 µM
Source text: There is a large unmet medical need for treatments for Ewing sarcoma, a pediatric sarcoma. We sought to identify compounds that inhibited Ewing sarcoma cells in vitro with the goal to then test promising drugs in two drug combinations in vitro to look for synergistic drug combinations. Promising combinations would then proceed to additional validation, including in vivo testing.
Using the NCATS developed oncology compound library called the Mechanism of Interrogation Plate (MIPE), four Ewing sarcoma cell lines were evaluated (TC32, TC71, RDES, EW8). Compounds, in a 12-point titration series, were incubated with cells for 48 hours and the read out was cell viability (CellTiter-Glo from Promega). These initial experiments were used to select appropriate concentrations of each single agent for subsequent two-drug matrix combinations such that the concentrations in the matrices would span both activity and non-activity.
Cells, in the log phase of growth, were seeded in 5 uL of RPMI plus 5% FBS, […] L-glutamine, 100 U/ml penicillin and 100 ug/ml streptomycin into 1536-well solid-bottom white tissue culture treated Greiner Bio One Plates (789173-F) using a MultiDrop Combi (Thermofisher Scientific) dispenser and a small sterile cassette. One column was media alone to be used as a :"no cells" control. The plates were then covered with sterilized stainless steel gasketed lids from Kalypsys. After allowing cells to attach for 4 hours, 23 nL of test compound or control (negative control DMSO and positive control 9.2 uM Bortezomib-final) were added from a 1536-well polypropylene compound source plate to each well using a 1536 head pin tool from Kalypsys. Cells were then incubated for 48 hours at 37C, 95% relative humidity and 5% CO2. After 48 hours, plates were removed from the incubator and 3 uL of CellTiter-Glo (Promega) was added using an Aurora Flying Reagent Dispenser Bioraptor. Plates were incubated at room temperature for 10 minutes prior to reading the luminescence on the Viewlux (PerkinElmer). The relative luciferase units are used to calculate the percent activity using the activity of DMSO in the cells and no cells columns for normalization of no inhibition and full inhibition respectively.
Potency is the fitted concentration of half-maximal effect.

| SMILES | Potency |
| --- | --- |
| Cn1cc(C2=C(c3cn(C4CCN(Cc5ccccn5)CC4)c4ccccc34)C(=O)NC2=O)c2ccccc21 | 8.33 µM (active) |
| O=P1(NCCCl)OCCCN1CCCl (stereo unspecified) | inactive |
| C=C(C)[C@H]1Cc2c(ccc3c2O[C@@H]2COc4cc(OC)c(OC)cc4[C@@H]2C3=O)O1 | 0.743 µM (active) |
| Cn1c(CCCC(=O)O)nc2cc(N(CCCl)CCCl)ccc21 | inactive |
| CN(C)CCN(C)CCc1ccc(Cl)c(Cl)c1 | inactive |
| CN(C)[C@@H]1C(=O)C(C(N)=O)=C(O)[C@@]2(O)C(=O)C3=C(O)c4c(O)cccc4[C@@](C)(O)[C@H]3C[C@@H]12 | 6.62 µM (active) |
| O=c1[nH]c2ccccc2n1CCCN1CCC(n2c(=O)[nH]c3cc(Cl)ccc32)CC1 | inactive |
| C[C@@H]1O[C@@H](O[C@H]2C[C@@H](O)[C@]3(CO)[C@H]4[C@H](O)C[C@]5(C)[C@@H](C6=CC(=O)OC6)CC[C@]5(O)[C@@H]4CC[C@]3(O)C2)[C@H](O)[C@H](O)[C@H]1O | 0.059 µM (active) |
| CNCC(O)c1ccc(O)cc1 (stereo unspecified) | inactive |
| CN(C)CCc1ccc(O)cc1 | inactive |
| CC(O)(CS(=O)(=O)c1ccc(F)cc1)C(=O)Nc1ccc(C#N)c(C(F)(F)F)c1 (stereo unspecified) | 2.64 µM (active) |
| C#CCN(C)[C@H](C)Cc1ccccc1 | inactive |
| CCCC(C)(COC(N)=O)COC(=O)NC(C)C (stereo unspecified) | inactive |
| CNC(=O)N1N=C(c2ccc(N)cc2)c2cc3c(cc2CC1C)OCO3 (stereo unspecified) | 11.8 µM (active) |
| COc1ccc(C(=O)c2c(C)n(CCN3CCOCC3)c3ccccc23)cc1 | inactive |
| C[C@@H]1[C@@H](C(=O)C[C@H]2O[C@@H]3O[C@]4(C)CC[C@@H]5[C@H](C)CC[C@@H]([C@H]2C)[C@@]35OO4)O[C@@H]2O[C@]3(C)CC[C@H]4[C@H](C)CC[C@@H]1[C@@]24OO3 | 20.9 µM (active) |
| O=C1CC[C@@]2(O)[C@H]3Cc4ccc(O)c5c4[C@@]2(CCN3CC2CC2)[C@H]1O5 | inactive |
| COC[C@@H](NC(C)=O)C(=O)NCc1ccccc1 | inactive |
| Cc1sc2c(c1C)C(c1ccc(Cl)cc1)=N[C@@H](CC(=O)OC(C)(C)C)c1nnc(C)n1-2 | 1.32 µM (active) |
| C[C@@H]1[C@@H](CC(C[C@H]2O[C@@H]3O[C@]4(C)CC[C@@H]5[C@H](C)CC[C@@H]([C@H]2C)[C@@]35OO4)C[S+](=O)([O-])c2ccc(COC(=O)N(C)C)cc2)O[C@@H]2O[C@]3(C)CC[C@H]4[C@H](C)CC[C@@H]1[C@@]24OO3 (stereo partly specified) | 0.469 µM (active) |
| CNC(=O)c1ccc(N2C(=S)N(c3ccc(C#N)c(C(F)(F)F)c3)C(=O)C23CCC3)cc1F | 23.5 µM (active) |
| O=C(O)C(=O)c1cn(Cc2ccccc2)c2ccc(-c3ccc(OC(F)(F)F)cc3)cc12 | inactive |
| N[C@@H](Cc1ccc(N(CCCl)CCCl)cc1)C(=O)O | inactive |
| COc1ccc2c(c1OC)CN1CCc3cc4c(cc3C1C2)OCO4 (stereo unspecified) | inactive |
| Fc1ccc(C(OCCN2CCN(CCCc3ccccc3)CC2)c2ccc(F)cc2)cc1 | 26.4 µM (active) |
| CN1CCN(C(=O)O[C@H]2c3nccnc3C(=O)N2c2ccc(Cl)cn2)CC1 | inactive |
